This passage reports growth results from PubChem BioAssay (NCI).

The panel holds about 83,000 compounds, 20% with a hit somewhere; the sample as a whole holds those more often.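 Results are percent growth after 48 hours of single-concentration exposure. 100 means growth as in untreated cells, lower positive values show inhibition; negative values down to -100 show cell death.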 Unmarked numbers belong to inactive results. Activity calls are given as the source filed them. Rule for the calls: active = growth percent below 10; inactive = the rest.

Test systems include DU-145 prostate; K-562 leukemia; MALME-3M melanoma; MDA-MB-231 breast; RXF 393 renal; SF-268 CNS; SF-295 CNS; SF-539 CNS; UACC-257 melanoma; HCT-15 colon; HT29 colon; SNB-75 CNS; U251 CNS; PC-3 prostate; SK-MEL-5 melanoma; UACC-62 melanoma; LOX IMVI melanoma; SK-MEL-28 melanoma; SNB-19 CNS.
Common to all, as to assay: NCI-60 one-dose screen, 48 h (100 = growth as untreated, 0 = no growth, -100 = all killed)
Settings in all cases: 10 µM unless noted

`CCO/C=N/C1=C(C#N)C(c2ccc(F)cc2)c2sc3c(F)cccc3c2O1` (centres undefined): the growth in the assay on DU-145 prostate was 62.4%; in the assay with K-562 leukemia it was 23.5%; with MALME-3M melanoma, 57.6%; in the assay on MDA-MB-231 breast it was 51%; in the assay on RXF 393 renal it was 33.3%; with SF-268 CNS, 50.3%. In addition, the growth in the assay with SF-295 CNS was 22%; in the assay with SF-539 CNS it was 28.9%; in the assay with UACC-257 melanoma, 60.2%; in the assay with HCT-15 colon, 26%; in the assay with HT29 colon, 56.8%; with SNB-75 CNS, 13.4%. Moreover, the growth with U251 CNS was 26.6%; with PC-3 prostate it was 47.9%; in the assay with SK-MEL-5 melanoma, 35.5%; in the assay on UACC-62 melanoma, 15.2%; with LOX IMVI melanoma, 36%; in the assay with SK-MEL-28 melanoma it was 60.4%.
Regarding `O=C(Nc1cnc(Nc2ccc(N3CCOCC3)nc2)nc1Oc1ccc(C(F)(F)F)cc1)c1ccncc1`, the growth with DU-145 prostate is 66%; in the assay with K-562 leukemia it was 78.7%; with MALME-3M melanoma, 96.9%; with MDA-MB-231 breast it was 94.5%; in the assay on RXF 393 renal it was 93.1%; with SF-268 CNS it was 86.3%. Further, the growth was 104% in the assay on SF-295 CNS; -53.1% (active) in the assay on SF-539 CNS; 92.8% in the assay on UACC-257 melanoma; 96.9% in the assay with HCT-15 colon; 101% with HT29 colon; 89.8% with SNB-75 CNS. For the same molecule, the growth is 91.1% with SNB-19 CNS; 92.1% with U251 CNS; 97.4% with PC-3 prostate; 95.3% in the assay on SK-MEL-5 melanoma; 94.1% in the assay on UACC-62 melanoma; 86% in the assay on LOX IMVI melanoma. The growth in the assay with SK-MEL-28 melanoma is 95.8%.
In the case of `CNC(C)[C@H]1CCC2C3CC=C4C(=O)[C@@H](NC(=O)C=C(C)C)CC[C@]4(C)C3CC[C@@]21C` (some centres undefined), the growth is 52.9% with DU-145 prostate; -62.1% (active) in the assay on K-562 leukemia; -52.2% (active) with MALME-3M melanoma; -12.4% (active) in the assay on MDA-MB-231 breast; -59% (active) with RXF 393 renal; -15.7% (active) in the assay on SF-268 CNS. The growth is -8.38% (active) with SF-295 CNS; -92.5% (active) with SF-539 CNS; -30.8% (active) in the assay on UACC-257 melanoma; -54.1% (active) with HCT-15 colon; -52% (active) in the assay on HT29 colon; 22.5% with SNB-75 CNS. Moreover, the growth is 18.2% with U251 CNS; 6.67% (active) in the assay with PC-3 prostate; -89.8% (active) in the assay with SK-MEL-5 melanoma; -67.2% (active) in the assay on UACC-62 melanoma; -54% (active) in the assay with LOX IMVI melanoma; -86.1% (active) with SK-MEL-28 melanoma.
`CC1(C)CC[C@]23CC[C@]4(C)[C@H](CC[C@@H]5[C@@]6(C)C/C(=C/c7ccncc7)C(=O)C(C)(C)[C@@H]6CC[C@]54C)[C@H]2[C@H]1OC3`: the growth is 82.1% in the assay with DU-145 prostate; 69.9% with K-562 leukemia; 87.9% in the assay on MALME-3M melanoma; 65.5% in the assay with MDA-MB-231 breast; 88.4% in the assay on RXF 393 renal; 78.1% in the assay with SF-268 CNS. Further, the growth in the assay with SF-295 CNS was 90.9%; with SF-539 CNS, 58.7%; with UACC-257 melanoma, 85.5%; with HCT-15 colon it was 73.4%; with HT29 colon it was 43.9%; with SNB-75 CNS it was 61.4%. Further, the growth with SNB-19 CNS was 83.4%; with U251 CNS it was 70%; in the assay with PC-3 prostate it was 51%; in the assay with SK-MEL-5 melanoma, 78.8%; in the assay with UACC-62 melanoma it was 90.5%; in the assay with LOX IMVI melanoma it was 73.1%. The growth in the assay with SK-MEL-28 melanoma is 76%.
For `CC1=CC(c2ccco2)=C2C(N)=NNC2N1` (centres undefined), the growth with DU-145 prostate is 110%; in the assay on K-562 leukemia, 99.6%; in the assay with MALME-3M melanoma it was 92.5%; in the assay with MDA-MB-231 breast, 92.1%; in the assay with RXF 393 renal, 119%; with SF-268 CNS, 98.7%. Besides, the growth was 98.2% in the assay on SF-295 CNS; 81.1% with SF-539 CNS; 102% in the assay on UACC-257 melanoma; 99.7% in the assay on HCT-15 colon; 104% in the assay with HT29 colon; 64% with SNB-75 CNS. Moreover, the growth was 92.9% in the assay on SNB-19 CNS; 96.8% in the assay on U251 CNS; 101% with PC-3 prostate; 101% in the assay on SK-MEL-5 melanoma; 89.3% in the assay with UACC-62 melanoma; 98.3% in the assay on LOX IMVI melanoma. Further, in the assay with SK-MEL-28 melanoma, the growth was 96.5%.
As to `CCCCNC(=O)Oc1ccc(/C(=C(/C)Cc2ccc(OC)cc2)c2ccc(OCCN3CCCCC3)cc2)cc1`, the growth with DU-145 prostate was 92.1%; in the assay with K-562 leukemia, -14.1% (active); in the assay with MALME-3M melanoma, 79.1%; in the assay with MDA-MB-231 breast it was 87.6%; with RXF 393 renal, 71.5%; with SF-268 CNS, 81.2%. For the same molecule, the growth in the assay with SF-295 CNS was 86.8%; in the assay with SF-539 CNS it was 80.4%; in the assay with UACC-257 melanoma, 99.2%; in the assay on HCT-15 colon, 32.3%; with HT29 colon it was 2.86% (active); in the assay with SNB-75 CNS it was 64.8%. The growth is 77.1% with SNB-19 CNS; 54.7% in the assay with U251 CNS; 59% with PC-3 prostate; 57% with SK-MEL-5 melanoma; 67.7% with UACC-62 melanoma; 70.4% in the assay with LOX IMVI melanoma. The growth in the assay on SK-MEL-28 melanoma was 78.2%.
Turning to `Oc1ccc(/C=C/c2ccc(O)cc2)cc1`, the growth in the assay with DU-145 prostate is 56.9%; with K-562 leukemia, 69.5%; with MALME-3M melanoma it was 58.9%; with MDA-MB-231 breast, 80.1%; in the assay on RXF 393 renal, 62.8%; in the assay on SF-268 CNS, 42.7%. The growth in the assay on SF-295 CNS is 88.1%; with SF-539 CNS, -11.4% (active); with UACC-257 melanoma it was 72.3%; with HT29 colon it was 101%; in the assay on SNB-75 CNS it was 46.9%; in the assay with SNB-19 CNS it was 89.2%. The growth with U251 CNS was 39.1%; with PC-3 prostate, 55.3%; in the assay with SK-MEL-5 melanoma, 52%; with UACC-62 melanoma it was 37.4%; in the assay with LOX IMVI melanoma, 44.4%; with SK-MEL-28 melanoma, 76.9%.
Consider `O=C(NNC(=O)c1nc2cc(F)ccc2n2cccc12)c1cnccn1`, for which the growth in the assay on DU-145 prostate is 44.5%; with K-562 leukemia, 18.2%; in the assay with MALME-3M melanoma it was 37.7%; with MDA-MB-231 breast, 37.4%; with RXF 393 renal, 66.4%; in the assay with SF-268 CNS, 34.8%. For the same molecule, the growth in the assay on SF-295 CNS is 21.6%; in the assay on SF-539 CNS it was 29.6%; in the assay on UACC-257 melanoma, 53.6%; with HCT-15 colon, 24.3%; with HT29 colon, 31.2%; with SNB-75 CNS it was 77.1%. In addition, the growth with SNB-19 CNS is 33%; in the assay on U251 CNS it was 20.3%; in the assay on PC-3 prostate, 43.7%; in the assay with SK-MEL-5 melanoma, 42.7%; in the assay with UACC-62 melanoma, 19.6%; in the assay with LOX IMVI melanoma it was 26.7%. In the assay on SK-MEL-28 melanoma, the growth is 36.4%.
